Experimental data reported in PubChem BioAssay (Tox21).
Records with an inconclusive call do not appear. Unmarked numbers belong to inactive results. Activity calls are given as the source filed them. Unless noted, calls follow the shape of the full dose curve.

System: not listed separately
Test: qHTS assay to identify small molecule agonists of the estrogen related receptor signaling pathway with the pleiotropic PPARgamma coactivator (PGC) from Tox21 10K library (AID 1224842; active = well fitted activation curve with a large enough effect in the repeat runs; also: nearly all actives have a fitted effect of over 15% in size)
Conditions: PGC/ERR reporter cell line, luciferase ONE-Glo, 18 h; series mostly up to 92.4 µM; activation: at the top concentration
In short: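 PGC/ERR reporter cells (NTP line) were seeded 2,000 per well, rested 6 h at 37 C/5% CO2, then pin-dosed with compounds in DMSO for 18 h at 37 C; luciferase read by One-Glo luminescence after 30 min at room temperature.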
% is scaled to controls: 0 for no effect and ±100 for the full control effect.

| Compound | activation |
| --- | --- |
| CCCC(Cn1cncn1)c1ccc(Cl)cc1Cl (centres undefined) | -22.8% |
| CCc1ccc(C(=O)NN(C(=O)c2cc(C)cc(C)c2)C(C)(C)C)cc1 | -23.5% |
| C[C@@H]1CC[C@H]2[C@@H](C)C(=O)O[C@@H]3O[C@@]4(C)CC[C@@H]1[C@]32OO4 | -16.6% [at 42.5 µM] |
| c1ccc(C2CC2)c(OCC2=NCCN2)c1 | 7.89% [at 42.5 µM] |
| Clc1cccc(SC2CCNCC2)n1 | 0.847% [at 42.5 µM] |
| CCCCCCCCCCOC(=O)c1ccccc1C(=O)OCCCCCCCCCC | 1.31% |
| [O-][Cl+]O | 1.14% |
| CNP(=O)(OC)Oc1ccc(C(C)(C)C)cc1Cl (centres undefined) | -6.14% |
| O=C(CBr)Nc1ccc(Cl)cc1C(=O)c1ccccc1F | 2.09% [at 42.5 µM] |
| C=C(C#N)CCC#N | -0.261% |
| C=CCN1CC[C@]23c4c5ccc(O)c4O[C@H]2C(=O)CC[C@@]3(O)[C@H]1C5 | 0.106% [at 42.5 µM] |
| CO[C@@H]1[C@H](OC(=O)NC(=O)CCl)CC[C@]2(CO2)[C@H]1[C@@]1(C)O[C@@H]1CC=C(C)C | -7.49% [at 19 µM] |
| O=C(NC(=O)c1c(F)cccc1F)Nc1ccc(OC(F)(F)C(F)OC(F)(F)F)c(Cl)c1 (centres undefined) | -4.96% [at 42.5 µM] |

Biological target: Thyrotropin receptor (Homo sapiens) (UniProt P16473)
Sequence (P16473 whole entry, looked up): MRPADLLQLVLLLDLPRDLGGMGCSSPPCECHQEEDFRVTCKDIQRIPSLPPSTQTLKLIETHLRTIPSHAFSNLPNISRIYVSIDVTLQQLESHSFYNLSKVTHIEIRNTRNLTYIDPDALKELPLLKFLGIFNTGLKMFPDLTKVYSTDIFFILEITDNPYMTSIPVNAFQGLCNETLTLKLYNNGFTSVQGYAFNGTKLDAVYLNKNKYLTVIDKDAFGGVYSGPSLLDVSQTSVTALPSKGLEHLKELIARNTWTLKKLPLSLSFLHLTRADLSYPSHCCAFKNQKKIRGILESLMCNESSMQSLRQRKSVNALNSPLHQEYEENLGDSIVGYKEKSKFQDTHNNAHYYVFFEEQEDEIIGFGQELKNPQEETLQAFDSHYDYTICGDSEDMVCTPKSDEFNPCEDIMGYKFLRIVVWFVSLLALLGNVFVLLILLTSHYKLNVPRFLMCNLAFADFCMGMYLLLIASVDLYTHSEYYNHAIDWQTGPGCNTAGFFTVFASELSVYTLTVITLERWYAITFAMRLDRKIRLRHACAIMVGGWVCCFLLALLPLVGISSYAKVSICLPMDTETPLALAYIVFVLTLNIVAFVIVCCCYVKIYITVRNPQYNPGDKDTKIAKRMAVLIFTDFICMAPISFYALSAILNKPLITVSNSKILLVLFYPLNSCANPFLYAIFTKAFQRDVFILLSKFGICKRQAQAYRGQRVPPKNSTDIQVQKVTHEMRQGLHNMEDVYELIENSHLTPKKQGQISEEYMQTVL
Test: qHTS assay to identify small molecule agonists of the thyroid stimulating hormone receptor (TSHR) signaling pathway (AID 1224843); also: nearly all actives have a fitted effect of over 45% in size; also: potency is read from the fitted curve at half-maximal effect
Conditions: TSHR-HEK293 cells, cAMP HTRF, agonist mode, 30 min; series mostly up to 92.4 µM; activation: at the top concentration
In short: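 Cell line HEK293 with TSHR; density 800/well. Exposure 30 min RT. Readout HTRF cAMP (cAMP-d2/anti-cAMP-cryptate), 1 h RT before reading.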

| Compound | activation | Potency |
| --- | --- | --- |
| CC(=O)CCC(C)=O | -1.69% |  |
| Cc1ccccc1C(=O)Nc1cccc(OC(C)C)c1 | -17.7% |  |
| CCCC(Cn1cncn1)c1ccc(Cl)cc1Cl (centres undefined) | -3.03% |  |
| CCc1ccc(C(=O)NN(C(=O)c2cc(C)cc(C)c2)C(C)(C)C)cc1 |  | 15.4 µM (active) |
| BrCCCCBr | -15.8% |  |
| c1cc2ccc3cccc4ccc(c1)c2c34 |  | 7.19 µM (active) |
| C[C@@H]1CC[C@H]2[C@@H](C)C(=O)O[C@@H]3O[C@@]4(C)CC[C@@H]1[C@]32OO4 | -3.31% [at 42.5 µM] |  |
| CC(C)N(CCC(C(N)=O)(c1ccccc1)c1ccccn1)C(C)C (centres undefined) | -5.53% [at 42.5 µM] |  |
| Clc1cccc(SC2CCNCC2)n1 | 10.5% [at 42.5 µM] |  |
| CCCCCCCCCCOC(=O)c1ccccc1C(=O)OCCCCCCCCCC | -0.25% |  |
| c1ccc(CN2CCNCC2)cc1 | -1.35% [at 240 µM] |  |
| CNP(=O)(OC)Oc1ccc(C(C)(C)C)cc1Cl (centres undefined) | 21.4% |  |
| O=C(CBr)Nc1ccc(Cl)cc1C(=O)c1ccccc1F | -2.22% [at 42.5 µM] |  |
| Brc1ccc(Oc2ccccc2)cc1 |  | 1.25 µM (active) |
| NCCCNCCCN | 0.368% |  |
| BrCC(Br)C1CCC(Br)C(Br)C1 (centres undefined) |  | 48.3 µM (active) |
| C=C(C#N)CCC#N | 0.261% |  |
| C=CCN1CC[C@]23c4c5ccc(O)c4O[C@H]2C(=O)CC[C@@]3(O)[C@H]1C5 | -2.41% [at 42.5 µM] |  |
| O=[N+]([O-])C(Br)(CO)CO |  | 30.6 µM (active) |
| CCCCCCC#N | 0.235% |  |
| CO[C@@H]1[C@H](OC(=O)NC(=O)CCl)CC[C@]2(CO2)[C@H]1[C@@]1(C)O[C@@H]1CC=C(C)C | -6.28% [at 19 µM] |  |
| O=C1c2ccccc2C(=O)C1C(=O)C(c1ccccc1)c1ccccc1 | 0.688% [at 42.5 µM] |  |
| C=COC(C)=O | -5.29% |  |
| CN1C(=O)NC(=O)C(C)(C2=CCCCC2)C1=O (centres undefined) | -0.0054% [at 42.5 µM] |  |
| CCCCCC[N+](=O)[O-] | -1.05% |  |
| O=C(NC(=O)c1c(F)cccc1F)Nc1ccc(OC(F)(F)C(F)OC(F)(F)F)c(Cl)c1 (centres undefined) | -0.559% [at 42.5 µM] |  |
